High-throughput results as filed in PubChem BioAssay.
Shown are actives, neighbours in structure and some others; about 7.5% of the full set was active somewhere.
HCV inh: qHTS Assay for Inhibitors of Hepatitis C Virus (HCV). Huh7.5.1 HCVcc-Cre infection, luciferase reporter, 44 h. Potency, µM (top dose mostly 41.8 µM), inactives show top-dose activity change, negative = inhibition, most hits filed as inhibitors. AID 651820, 2012. actives 3.4% (n = 340,000); further: potency means the concentration at half of the fitted maximal effect
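Antiviral activity was scored by luciferase reporter output from cells infected with HCVcc-Cre (~0.5 moi) in presence of compound, 44 h infection period, cells seeded 1,000/well 4 h prior.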
HCMV inh: qHTS Assay for inhibitors of the human cytomegalovirus (HCMV); activity change, negative = inhibition, % at 57.5 µM; actives 4.5% (n = 410,000); AID 1259415, 2018; HFF cells, HCMV-luciferase reporter, 72 h; active compounds read low; in the data active means activity change below about -60%; inconclusive means no clear call, values can overlap the other calls; inactive means above about -39%
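Two compound doses tested in HFFs infected with HCMV-luciferase, MOI 1 PFU/cell, 72 h at 37C. Lysate luminescence read with OneGlo; data normalized against buffer-only and 10uM Salinomycin inhibitor controls.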
FBPA Giardia inh: qHTS Assay for Inhibitors of Fructose-1,6-bisphosphate Aldolase from Giardia Lamblia; AID 2451, 2010; Potency, µM (highest dose often 59.6 µM), for the others: at the top dose activity, negative = inhibition, most hits filed as inhibitors; actives 0.71% (n = 290,000); purified Giardia FBPA; further: potency means the concentration at half of the fitted maximal effect; nearly all actives have a fitted effect of over 55% in size
Target sequence (A8B2U2 whole entry, looked up): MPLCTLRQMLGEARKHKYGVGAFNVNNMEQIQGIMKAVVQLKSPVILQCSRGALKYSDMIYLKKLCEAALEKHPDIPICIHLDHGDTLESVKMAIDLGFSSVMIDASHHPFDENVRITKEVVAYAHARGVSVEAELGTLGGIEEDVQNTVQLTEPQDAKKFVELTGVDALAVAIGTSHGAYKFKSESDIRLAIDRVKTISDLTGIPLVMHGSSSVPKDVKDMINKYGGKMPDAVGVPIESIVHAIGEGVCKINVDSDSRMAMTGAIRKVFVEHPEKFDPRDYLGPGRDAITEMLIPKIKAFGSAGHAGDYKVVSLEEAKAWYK
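Giardia FBPA (40 nM reagent) was preincubated 10 min at RT with compound (up to 57.5 uM final), then substrate plus GAPDH/TPI/NAD/arsenate coupling system with diaphorase/resazurin was added; resorufin fluorescence (525/598 nm) was read after 20 min.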
FMDV antiviral: High Throughput Screening for Foot and Mouth Disease Virus Antivirals; FMDV antiviral cell-based qHTS; Potency, µM (highest dose often 57.9 µM), for inactives: at the top dose activity change, negative = inhibition, usual class: inhibitors; actives 1.2% (n = 410,000); calls by dose curve; tested in HEK293T cells; further: read-out not given here; potency means the concentration at half of the fitted maximal effect; nearly all actives have a fitted effect of over 45% in size
Vaccinia Venus: qHTS for Stage-Specific Inhibitors of Vaccinia Orthopoxvirus: Venus Reporter Primary qHTS. Vaccinia virus Venus reporter expression, fluorescence. Potency, µM (top dose mostly 36.5 µM), inactives show at the top dose activity change, negative = inhibition, actives largely listed as inhibitors. actives 0.46% (n = 330,000); calls by dose curve; tested in A549 cells; further: potency means the concentration at half of the fitted maximal effect; nearly all actives have a fitted effect of over 30% in size
VACV mCherry inh: qHTS for Stage-Specific Inhibitors of Vaccinia Orthopoxvirus: mCherry Reporter Primary qHTS. Vaccinia virus mCherry reporter infection, fluorescence. Potency, µM (top dose mostly 36.5 µM), inactives show top-dose activity change, negative = inhibition, actives largely listed as inhibitors. actives 0.63% (n = 310,000); calls by dose curve; tested in A549 cells; further: potency means the concentration at half of the fitted maximal effect; nearly all actives have a fitted effect of over 35% in size
Numbers without * were called inactive; i = inactive; ? = inconclusive; · = no result given; + = active, no number. Unless noted, the call rests on the fitted dose curve; in most records, active means well fitted curve in the direction sought with a large enough effect; inconclusive means small, poorly fitted or top-dose-only effect, or another doubt; inactive means no such curve, though single readings can be large; an effect the other way counts as inactive or inconclusive. On the % scale 0 is the no-effect control and ±100 the full control effect.

SMILES	HCV inh	HCMV inh	FBPA Giardia inh	FMDV antiviral	Vaccinia Venus	VACV mCherry inh
COc1cc(C2C(=O)N(C3CCCCC3)CC(=O)N2CCc2ccccc2)ccc1OC(C)C (centres undefined)	·	-23	·	-17%	-7%	-14%
COc1cc(/C=N/Nc2snc(SC)c2C#N)cc(OC)c1OC	?	-86*	0%	?	?	·
C[C@H](NC(=O)OC(C)(C)C)c1nnc(SCc2c(F)cccc2Cl)o1	·	-78*	·	-30%	3%	-4%
Cc1cc(C)n2nc(C(=O)OCC(=O)N(Cc3ccccc3)C(C)C)nc2n1	-16%	-14	·	-6%	3%	i
CCCCc1c(-c2ccccc2OC)ncn1CCc1ccc(Cl)cc1	·	-12	·	?	?	-26%
CCOC(=O)N1CCN(S(=O)(=O)N2CCCC(C(=O)NCc3ccc(OC)cc3)C2)CC1 (centres undefined)	-15%	+	0%	-14%	-1%	-11%
O=S(=O)(NCc1cccs1)c1ccccc1Cl	-11%	-29	·	30%	-17%	i
COc1ccccc1N1CCN(C(=O)c2ccc(C(C)(C)C)cc2)CC1	-25%	-36	-3%	?	10µM*	11µM*
CCCN1C(=O)C(=O)c2cc(Cl)ccc21	?	-86*	·	0%	-6%	-14%
COc1ccc(S(=O)(=O)Nc2ccc3c(c2)N(C(C)=O)CCC3)cc1F	·	-11	·	10µM*	?	?
COc1ccc2c(c1)C=C(CN1CCC(CO)(CCc3ccccc3)CC1)CO2	-11%	-3	0%	-25%	-2%	?
COc1ccc(NC(=O)CSc2nc(C(C)C)nc3c2c(=O)n(C)c(=O)n3C)c(OC)c1	-18%	2	·	-16%	·	·
COC(=O)C1=C(C)NC(=O)CC1c1cccc(Cl)c1Cl (centres undefined)	5%	2	-2%	-26%	-5%	-20%
O=C(c1ccco1)N1CCC[C@@]2(CCN(C(c3ccccc3)c3ccccc3)C2)C1	·	·	-9%	7%	·	·
CC(C)[C@H](NC(=O)N1c2ccccc2NC(=O)[C@@H]1C(C)C)C(=O)N[C@H](Cc1ccccc1)C(=O)O	11%	23	-6%	-1%	2%	-7%
Cc1onc(-c2c(Cl)cccc2Cl)c1C(=O)ONC(=O)c1cc(C(F)(F)F)cc(C(F)(F)F)c1	-8%	-99*	10%	?	-11%	-10%
COc1cc(OC)cc(C(=O)Nc2cccc3ccccc23)c1	-7%	37	-2%	-8%	·	·
Cc1cc(C(=O)CSc2nc(N)cc(N)n2)c(C)n1CCc1ccc(F)cc1	?	?	-4%	25µM*	?	?
CCCCN(C)CCNC(=O)c1cc(=O)[nH]c2ccc(S(=O)(=O)N3CCCCCC3)cc12	·	6	·	-11%	-6%	-8%
COc1ccc(CC2(CO)CCN(Cc3cnn(-c4ccccc4)c3)CC2)cc1	?	-33	0%	?	-15%	-26%
Cc1cc(NC(=O)CSc2nc3sc4c(c3c(=O)n2C)CCCC4)no1	-3%	5	2%	-5%	-4%	i
COCCn1nc2ccccc2c1OC	·	-1	·	·	·	·
CC(C)CNC(=O)COc1cccc(C(=O)NCc2ccccc2)c1	12%	-29	3%	-9%	-13%	i
CCCCCCCCOC(=O)c1cc([N+](=O)[O-])c(Sc2ncnc3nc[nH]c23)c([N+](=O)[O-])c1	10%	?	·	?	-29%	-5%
CCCOc1ccc(Br)cc1CSC(=N)N	?	-95*	-19%	?	·	·
SMILES	HCV inh	HCMV inh	FBPA Giardia inh	FMDV antiviral	Vaccinia Venus	VACV mCherry inh
CCOc1ccccc1N1CCN(C(=S)NCc2ccccc2)CC1	13%	-88*	1%	11%	-13%	-7%
S=C(NCc1ccc2c(c1)OCO2)Nc1ccc2nsnc2c1	?	-66*	?	34%	-5%	-13%
Cc1cc(C(=O)COc2ccc(C#N)cc2)c(C)n1CC1CCCO1 (centres undefined)	?	-29	·	-21%	18%	i
CN(C)CCCNC(=O)CCC1CCCCC1	8%	-107*	3%	-11%	-3%	·
Cc1ccc(CCC(=O)Nc2ccc(Cl)cc2Cl)o1	·	-66*	·	25%	-17%	?
COc1ccc(CNC(=O)C2CCN(S(=O)(=O)N3CCCC3)CC2)cc1	-3%	+	·	-23%	·	·
CCc1ccc(NC(=O)CSC2=Nc3ccccc3C3=NC(CCC(=O)NCCc4ccccc4)C(=O)N23)cc1 (centres undefined)	·	-9	·	-27%	-26%	-24%
Cc1ccc(S(=O)(=O)CC2CSc3nc(N)cc(=O)n32)cc1 (centres undefined)	9%	4	1%	0%	·	·
CCC(=O)NC1CCc2cccc(OC)c2C1 (centres undefined)	·	·	·	2%	-11%	i
COc1cc(C(=O)NCCSc2c(C)[nH]c3ccccc23)cc(OC)c1OC	·	8	·	-17%	-13%	-8%
COc1ccc(S(=O)(=O)Nc2cccc3c2O[C@H](CN(C)C(=O)Nc2c(C)noc2C)[C@@H](C)CN([C@H](C)CO)C3=O)cc1	-1%	30	·	20%	5%	i
O=C(CCCN1C(=O)/C(=C/c2ccccc2)SC1=S)N1CCOCC1	-7%	-97*	·	-10%	?	?
O=C(CNc1ccccc1)N/N=C/c1ccc([N+](=O)[O-])o1	?	-82*	-5%	-4%	·	·
COc1ccc([C@@]23Oc4cc(OC)cc(OC)c4[C@]2(O)[C@H](O)[C@H](C(=O)N(C)C)[C@H]3c2ccccc2)cc1	·	-98*	·	?	0.0001µM*	+
CCOC(=O)C1(Cc2ccccc2)CCN(Cc2cn[nH]c2-c2ccccc2)CC1	?	-78*	0%	?	·	·
COc1ccc(CN(Cc2ccco2)C(=O)c2ccccc2F)cc1	·	-24	·	-10%	-4%	-10%
CC(=O)Nc1c(Br)cc2c(c1Br)Cc1cc(Br)ccc1-2	?	17	·	3%	?	?
COc1cc(/C=N/NC(=O)C(=O)/C=C2\NC3(CCCC3)Cc3ccccc32)ccc1O	?	7	-3%	?	-25%	-30%
COc1ccccc1OCCCOc1ccc([N+](=O)[O-])cc1Cl	22µM*	-15	·	-5%	?	·
CC(=O)c1ccc(N2CCN(C(=O)c3ccccc3SCC(=O)NCc3ccco3)CC2)c(F)c1	13µM*	5	·	?	-20%	-28%
O=[N+]([O-])c1nn(-c2ccc3c(c2)OCCO3)n(O)c1=NC1CCN(Cc2ccccc2)CC1	?	-35	-10%	4%	·	·
O=S(=O)(c1ccc(Oc2ccc(F)c(Cl)c2)nc1)N1CCOCC1	20%	-34	·	-25%	-7%	i
